Bioassay records as filed in PubChem.
These entries were drawn from the full list.
aSyn UTR act – Activators via SNCA 5'UTR binding, MLPCN. alpha-synuclein 5'UTR reporter, activators screen. activity score, % (tested at 7.5 µM), hits read low. 300,000 compounds, 7.1% hits; in the data active = activity score below about -60%
Large screens that a line does not name were inactive.

Fc1ccccc1/C=N/Nc1nc2ccccc2o1	aSyn UTR act -200.1
S=C(NCC1CCCO1)Nc1ccc(Cl)c(Cl)c1 (stereo not given)	aSyn UTR act -85.7
CCN1CCN(Cc2ccc(NC(=O)Nc3ccc(SC)cc3)cc2)CC1	aSyn UTR act -103.1
COc1ccc(Cl)cc1-c1nc(-c2ccc(NC(=O)c3cccs3)cc2)no1	aSyn UTR act -120
Cc1ccnc(N(C(=O)Nc2ccccc2)C2=NCC(C)(C)S2)c1	aSyn UTR act -164.8
CC(=O)c1ccc(-n2c(C)ccc2-c2ccccc2)cc1	aSyn UTR act -109
COc1ccc2nc(NC(=O)CSc3nc4ccccc4o3)sc2c1	aSyn UTR act -153
Cc1cccc(NC(=S)NNC(=O)c2ccccc2Br)c1	aSyn UTR act -129
Cc1cc(Cl)c2oc(C(=O)NCCC3CCCCO3)c(C)c2c1 (stereo not given)	aSyn UTR act -63
Nc1c(Cl)ncnc1N/N=C/c1ccnc2ccccc12	aSyn UTR act -68.0
Clc1ccc(SCc2cn3ccsc3n2)cc1	aSyn UTR act -236
O=C(COC(=O)c1ccccc1-n1cnnn1)c1ccc(F)cc1	aSyn UTR act -145
Cc1cc(C)c(OCC(=O)Nc2ccc3c(c2)OCO3)cc1C	aSyn UTR act -112
O=[N+]([O-])/C(C(Cl)=C(Cl)Cl)=C(/Sc1ccccc1)N1CCCCC1	aSyn UTR act -78
CN(C)c1ccc(NC(=S)NC(=O)/C=C/c2ccc(Cl)cc2)cc1	aSyn UTR act -219
O=C(N/C(=C/c1cccc(Br)c1)c1nc(=S)[nH][nH]1)c1ccccc1	aSyn UTR act -77.1
O=C(CCCc1ccccc1)Nc1ccc(Br)cc1F	aSyn UTR act -71
N=c1oc2cc(O)ccc2cc1C(=O)Nc1ccc(Br)cc1	aSyn UTR act -172.1
Cc1cccc(C(=O)O/N=C(\N)c2ccc(Br)cc2)c1	aSyn UTR act -211.4
CCCCOC(=O)c1ccc(NC(=O)c2c(Cl)ccc(Cl)c2OC)cc1	aSyn UTR act -65.5
Cc1cccc(NC(=O)c2ccc(C)c(S(=O)(=O)N3CCCCC3)c2)n1	aSyn UTR act -116.2
N/C(=N\OC(=O)c1cccc2ccccc12)c1ccccn1	none
Cc1ccc(C(=O)N/N=C2\SCC(=O)N2c2cc(C)ccc2C)cc1	aSyn UTR act -94
CCOC(=O)c1oc2cccc(OC(C)=O)c2c1C	aSyn UTR act -84.7
CNC(=O)c1cc2c(ccc3ccccc32)o1	aSyn UTR act -60
Cc1ccc(NC(=O)c2ccc3c(c2)NC(=O)CS3)nc1	aSyn UTR act -92.6
O=C(Nc1nnc(-c2cccs2)s1)C1CC1	aSyn UTR act -89
COc1ccc(/C(N)=N/OC(=O)CSc2ccccc2)cc1OC	aSyn UTR act -125
Cc1cc(OCc2cc(C(=O)N(C)Cc3ccccn3)no2)cc(C)c1Cl	aSyn UTR act -77
COc1cc(C2NC(=S)NC(O)(C(F)(F)F)C2C(=O)c2cccs2)cc(OC)c1O (stereo not given)	aSyn UTR act -95
COc1ccc2c(C(=O)CN3CCSCC3)c[nH]c2c1	aSyn UTR act -63
O=C(O)c1ccc2c3c(ncnc13)-c1ccccc1C2=O	none
Cc1cc(-c2cccc([N+](=O)[O-])c2)nc2ccc3ccccc3c12	aSyn UTR act -107.6
O=C(Nc1ccc([N+](=O)[O-])cc1)N1CCc2ccccc2C1	aSyn UTR act -106.0
Cc1ccc(NC(=O)c2ccccc2)cc1	aSyn UTR act -163.6
CC1CCCCN1C(=O)CSc1nnc(-c2ccccc2F)o1 (stereo not given)	aSyn UTR act -84.1
O=[N+]([O-])c1cc(-c2cnc3ccccc3n2)ccc1Oc1ccc(Cl)cc1	aSyn UTR act -65
O=C(Nc1ccccc1)N1CCCC2CCCCC21 (stereo not given)	aSyn UTR act -125
O=C(CCCOc1ccc(Cl)cc1Cl)Nc1ccccc1C(=O)O	aSyn UTR act -83
c1nc(Nc2ccc(N3CCOCC3)cc2)c2ccsc2n1	aSyn UTR act -63
[O-][n+]1c2ccccc2c2n1CCCN=C2c1ccc(Cl)cc1	aSyn UTR act -149
Cc1cnc(NC(=O)c2cc3c(C)nn(-c4ccccc4)c3s2)s1	aSyn UTR act -66.1
Cc1c(Cl)cccc1NC(=O)c1cccc(OC(F)F)c1	aSyn UTR act -75.6
CN1CCN(CCOc2ccc(-c3ccccc3)cc2)CC1	aSyn UTR act -109.9
Cc1cc(C(=O)Nc2ccc3c(c2)OCCO3)c(C)o1	aSyn UTR act -113
COc1cc2c(cc1NC(=O)COC(=O)Cn1cnc3ccccc31)oc1ccccc12	aSyn UTR act -75.8
Cc1cccc2cc(/C=N/Nc3ccc(C(=O)O)cc3)c(Cl)nc12	aSyn UTR act -197
Cc1nnc(SCC(=O)Nc2nsc(-c3ccc(C(C)(C)C)cc3)n2)s1	aSyn UTR act -70
CN(C)CCCNS(=O)(=O)c1ccc(N2CCC(c3ccc(Cl)cc3)=N2)cc1	aSyn UTR act -139
N/C(=N\O)c1ccc(NC(=O)c2ccc(Br)o2)cc1	aSyn UTR act -67
O=C(COc1ccccc1Cl)Nc1ccc2c(c1)OCCO2	aSyn UTR act -151
Cc1ccc(NC(=O)CCC(=O)c2cccs2)c(O)c1	aSyn UTR act -80
Cc1nn2cc(-c3ccc(Cl)cc3)cnc2c1Cl	aSyn UTR act -144.4
CN(C)CCCN(C(=O)c1ccco1)c1nc(-c2ccc(Cl)cc2)cs1	aSyn UTR act -74.8
CCC(C)c1ccc2oc(-c3ccc(NC(=O)Cn4cnc5c(=O)n(C)c(=O)n(C)c54)cc3)nc2c1 (stereo not given)	aSyn UTR act -114
O=C(NC1CCCCC1)N1CCc2ccccc21	aSyn UTR act -111
O=C(N/N=C\c1c(O)ccc2ccccc12)c1cncc(Br)c1	none
C(=N\C(/N=C/c1ccco1)c1ccco1)/c1ccco1	aSyn UTR act -67.7
Cc1ccc(C(=O)Nc2cccc(C(=O)N3CCOCC3)c2)cc1	aSyn UTR act -89
c1ccc(CN2CCN(C3=Nc4cccc5cccc3c45)CC2)cc1	aSyn UTR act -101.4
O=C(O)Cc1sc(Nc2ccc(Cl)cc2)nc1-c1cccs1	aSyn UTR act -187.7
Cc1cc(C)cc(C(=O)O/N=C(\N)c2ccc(Br)cc2)c1	aSyn UTR act -82.7
Cc1ccc(S(=O)(=O)N2CCCC2CNC(=O)C(=O)Nc2ccc(F)cc2)cc1 (stereo not given)	aSyn UTR act -74
COc1ccc(OC)c(NC(=O)c2ccccc2OC(C)=O)c1	aSyn UTR act -69
CCN1C(=O)/C(=C\C=C2/C=CC=CN2CC)SC1=S	aSyn UTR act -125
CC(=O)c1cccc(Nc2nc(-c3cccnc3)cs2)c1	aSyn UTR act -229.8
O=C(Nc1cccnc1)c1cnc2ccccc2n1	aSyn UTR act -73
COc1ccc(NC(=O)c2ccccn2)cc1OC	aSyn UTR act -88
CCOc1ccc(OCC(=O)NCCS(=O)(=O)N2CCN(c3ccc(F)cc3)CC2)cc1	aSyn UTR act -72
Cc1ccc(-c2nc3ccccc3o2)cc1NC(=S)NC(=O)c1cc2ccccc2o1	aSyn UTR act -111
O=C(Nc1ccc(N2CCOCC2)cc1)Nc1ccc2nc(-c3ccco3)c(-c3ccco3)nc2c1	none
O=c1[nH]c2ccccc2cc1-c1nnn(-c2ccc(F)cc2)n1	aSyn UTR act -102.8
COc1cccc(NC(=O)c2ccc(NC(=O)C(C)(C)C)cc2)c1	aSyn UTR act -189
Cn1c(=O)n(/N=C/c2ccccc2)c2ccccc21	aSyn UTR act -106.7
CC(=O)c1cccc(NC(=O)c2ccc3c(c2)OCO3)c1	aSyn UTR act -128
NS(=O)(=O)c1ccc(N=Nc2ccc(O)c3ncccc23)cc1	none
CC(C)n1cnc2cc(NCc3ccco3)ccc21	aSyn UTR act -109.0
